# According to ChEMBL document CHEMBL3988442, “University of Dundee, Small-Polar-MMV Screening Library” (2021):
# Hit rate of the full screen: of about 67,000 compounds, about 300 (0.45%) showed an effect of 50% or more. Many of the other results were omitted from the sample, so strong results are more common in it than they were.
# Biological target: Polyketide synthase Pks13 (Mycobacterium tuberculosis (strain ATCC 25618 / H37Rv)) (UniProt I6X8D2)
# Experiment: Mycobacterium tuberculosis Polyketide synthase 13 Thioesterase (PKS13)
# Type: functional
# Parameters: scale not given: in the data most compounds retested in dose-response had high values
# Conditions: 30 µM
# Polyketide synthase Pks13 (Mycobacterium tuberculosis (strain ATCC 25618 / H37Rv)), sequence (I6X8D2 whole entry): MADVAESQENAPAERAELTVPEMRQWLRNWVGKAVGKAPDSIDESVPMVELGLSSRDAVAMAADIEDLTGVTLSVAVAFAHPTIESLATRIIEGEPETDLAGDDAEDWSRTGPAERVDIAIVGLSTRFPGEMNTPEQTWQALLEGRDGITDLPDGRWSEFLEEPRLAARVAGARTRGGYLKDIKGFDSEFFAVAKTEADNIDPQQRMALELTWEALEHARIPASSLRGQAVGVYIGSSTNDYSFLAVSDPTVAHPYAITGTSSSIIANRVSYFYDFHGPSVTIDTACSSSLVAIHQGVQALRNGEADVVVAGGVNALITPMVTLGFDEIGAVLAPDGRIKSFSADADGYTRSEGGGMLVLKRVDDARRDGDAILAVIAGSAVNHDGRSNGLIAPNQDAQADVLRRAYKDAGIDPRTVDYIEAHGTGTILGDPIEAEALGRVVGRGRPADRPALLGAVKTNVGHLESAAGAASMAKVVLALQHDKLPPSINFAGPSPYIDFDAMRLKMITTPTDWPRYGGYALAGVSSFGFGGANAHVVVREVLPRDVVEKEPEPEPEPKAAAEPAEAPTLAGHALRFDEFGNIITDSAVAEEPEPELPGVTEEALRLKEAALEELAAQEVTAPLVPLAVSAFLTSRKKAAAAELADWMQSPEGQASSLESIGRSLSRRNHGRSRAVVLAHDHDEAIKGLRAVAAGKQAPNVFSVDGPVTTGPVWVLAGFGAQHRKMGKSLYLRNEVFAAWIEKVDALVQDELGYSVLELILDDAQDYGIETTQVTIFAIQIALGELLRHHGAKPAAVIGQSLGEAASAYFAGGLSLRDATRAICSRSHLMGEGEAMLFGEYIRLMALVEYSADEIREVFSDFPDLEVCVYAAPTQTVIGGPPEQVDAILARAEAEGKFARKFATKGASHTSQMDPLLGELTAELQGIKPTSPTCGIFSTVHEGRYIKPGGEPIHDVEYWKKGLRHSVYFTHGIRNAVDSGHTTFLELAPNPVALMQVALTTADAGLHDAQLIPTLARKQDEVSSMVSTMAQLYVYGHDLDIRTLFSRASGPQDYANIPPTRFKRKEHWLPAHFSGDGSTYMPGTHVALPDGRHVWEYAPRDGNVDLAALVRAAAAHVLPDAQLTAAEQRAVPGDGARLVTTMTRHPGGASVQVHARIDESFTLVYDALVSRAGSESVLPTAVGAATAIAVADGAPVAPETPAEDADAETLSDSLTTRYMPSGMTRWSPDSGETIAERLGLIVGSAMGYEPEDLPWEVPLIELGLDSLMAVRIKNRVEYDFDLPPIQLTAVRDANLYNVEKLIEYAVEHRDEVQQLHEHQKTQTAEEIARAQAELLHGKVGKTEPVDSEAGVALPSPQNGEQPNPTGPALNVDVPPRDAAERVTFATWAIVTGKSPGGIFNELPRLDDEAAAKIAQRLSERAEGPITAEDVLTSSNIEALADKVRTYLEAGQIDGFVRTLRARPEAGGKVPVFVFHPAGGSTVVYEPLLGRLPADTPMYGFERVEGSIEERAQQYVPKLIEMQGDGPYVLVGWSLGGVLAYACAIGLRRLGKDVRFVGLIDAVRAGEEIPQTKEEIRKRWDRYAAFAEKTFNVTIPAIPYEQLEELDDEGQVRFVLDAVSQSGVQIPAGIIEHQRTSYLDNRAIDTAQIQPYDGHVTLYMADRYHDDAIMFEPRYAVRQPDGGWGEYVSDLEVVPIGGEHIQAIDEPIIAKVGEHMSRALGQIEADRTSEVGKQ
row,Structure (SMILES),Percent Effect
1,COc1cccc(-c2noc(-c3ccc(NCC4CC4)nc3)n2)c1OC,36.1%
2,Cn1ncc2c1CN(Cc1ccc(F)cc1)CC2COCC1CC1 (stereo not drawn),-20.5%
3,O[C@@]1(c2ccccn2)CC[C@H]2CN(Cc3cccc(Cl)c3Cl)C[C@H]21,-48.7%
4,CCCN1CCCC1c1nc(Cc2ccc(F)cc2)no1 (stereo not drawn),-12.9%
5,O=c1[nH]c2cc3c(cc2cc1CN1CCCC1c1ccccn1)OCO3 (stereo not drawn),78.6%
6,CC(C)CN1CCS(=O)(=O)[C@@H]2CCN(S(=O)(=O)N(C)C)CC[C@@H]21,-30.1%
7,O=C(c1ccnnc1)N1C[C@H]2CCC[C@@H](OCc3cccnc3)[C@@H]2C1,8.09%
8,CN1CC2(CCCN(Cc3nnc(-c4ccco4)o3)CC2)OC1=O (stereo not drawn),62.4%
9,O=C([C@@H]1COC[C@H]2CN(c3ccncn3)C[C@H]21)N1CCCCO1,-30%
10,Cn1cc(C[C@H]2[C@H](N3CCOCC3)CCN2c2ncc(F)cn2)cn1,56%
11,Cc1noc(C)c1CN1CC[C@@H]2O[C@@H](COCC3CC3)CC[C@@H]21,-31.2%
12,Cn1cc(CN2C[C@@H]3COC[C@]3(CNC(=O)c3ccsc3)C2)cn1,-27.4%
13,O=C(N[C@@H]1CN(c2ncccn2)C[C@@H]2CCCO[C@@H]21)c1cnccn1,-18%
14,Cc1cc(NCc2cccc(C#N)c2)ccc1C(=O)N(C)C,-4.66%
15,COCCNC(=O)c1cn(C(C)(C)C)c2ncccc12,-9.36%
16,COc1ccnc(N2C[C@@H]3CC[C@H](C2)N(CC2CC2)C3)n1,-40.5%
17,CCC1(C)Cc2ccccc2-c2nc(NCCO)nc(O)c21 (stereo not drawn),55.8%
18,O=S(=O)(NC[C@H]1C[C@@H]2CCN1C[C@@H]2CN1CCCC1)c1ccc(Cl)cc1,2.53%
19,Cc1ccc(NC(=O)c2nc3c(s2)CCCN3C(C)C)cn1,-9.2%
20,Cc1nc(CO[C@H]2CN(Cc3ccccn3)[C@@H]3CCCO[C@H]23)cs1,1.71%
21,Cn1cccc1-c1cc(C(=O)NCCCc2csc(N)n2)[nH]n1,3.3%
22,COC[C@@]12CCO[C@@H]1CCN(C(=O)COc1ccccc1OC)C2,-28.6%
23,Cc1ccc(N2CCO[C@H]3CN(Cc4cc(C)on4)CC[C@H]3C2=O)cn1,-3.21%

row,Structure (SMILES),Percent Effect
1,CC(=O)N1N=C(c2ccco2)OC1C(=O)NCCc1ccc(O)cc1 (stereo not drawn),8.81%
2,Cc1cc(C)c2cc(CNC3CCCCC3)c3nn(C)c(=O)n3c2c1,10.2%
3,C[C@@H]1C[C@@H]2CCN(C(=O)c3ccncn3)C[C@H]2O1,-3.96%
4,CCn1cc(-c2cc(-c3cc(CN(C)C)cs3)nc(N)c2C#N)c(C)n1,76.9%
5,CCc1cccc(C)c1NC(=O)C1CC(=O)N(Cc2ccccn2)C1 (stereo not drawn),58.8%
6,CC(=O)c1ccc(N2CCCC(CO)(CCOc3ccccc3)C2)nc1 (stereo not drawn),15.6%
7,Cc1ccccc1-n1cc(CN(C)C[C@@H]2CCCN3CCCC[C@H]23)cn1,-16.8%
8,CCN(C(=O)c1cnc(-c2ccc3c(c2)OCO3)s1)C1CC1,28.9%
9,CCc1nc(N2CCCC(CO)(CCOC)C2)ncc1C (stereo not drawn),-19.2%
10,Cc1ncc(C(=O)OCC2CCN(c3ccccc3)C2)s1 (stereo not drawn),39.2%
11,Cc1nc(-c2ccc(Cl)s2)sc1C(=O)NCCCC(N)=O,54.9%
12,Cc1cc(C)nc(N2CC[C@@]3(O)CCN(S(=O)(=O)N(C)C)C[C@H]3C2)n1,-22.2%
13,CC(NC(=O)CN(C)S(C)(=O)=O)c1nnc2n1CCCCC2 (stereo not drawn),76.2%
14,CNC(=O)CC1CC2(CCN(c3ncccn3)CC2)c2ccccc21 (stereo not drawn),-25.9%
15,Cc1ncc(CNCCO)c2cc(C(=O)c3ccc(Br)cc3)oc12,-1.68%
16,CNc1ncc(CN(C)C(=O)c2cccc(-n3cnnc3)c2)cn1,-1.45%
17,Cc1nccc([C@@H]2C[C@@H]3CCN(Cc4cccs4)C[C@H]3O2)n1,-9.54%
18,N#Cc1cccnc1N1CCCC(CO)(CCOc2ccccc2)C1 (stereo not drawn),-13.7%
19,Cc1ccnc(OC[C@@]23CCO[C@@H]2CCN(S(C)(=O)=O)C3)n1,-29.2%
20,Cc1nc(O)cc(CNC(=O)CC[C@@H]2CCCN3CCCC[C@H]23)n1,-2.37%
21,Cc1noc([C@@H]2CC[C@@H]3[C@@H](CCN3S(=O)(=O)c3cccnc3)O2)n1,4.22%
22,Cc1noc(C)c1CN1C(=O)[C@H]2CC[C@@H]1CN(Cc1cccnc1N)C2,-20%
23,CN(C)S(=O)(=O)c1ccc(-c2nc(C#N)c(NC(C)(C)C)o2)o1,-2.58%

row,Structure (SMILES),Percent Effect
1,N#Cc1c(N2CCCN(C3CCOCC3)CC2)nc2ccccn12,95.8%
2,O=C(c1ccco1)N1CCO[C@@H]2CN(c3ncc(F)cn3)CC[C@@H]2C1,-32.7%
3,CCOC(=O)N1CCN(C(=O)c2cc(OCC)c3ccoc3c2)CC1,22.8%
4,CCn1c(SCC(=O)N2CCOCC2)nc2cc(C)[nH]c2c1=O,11.1%
5,Cc1nn(C)cc1-c1ccnc(N(C)Cc2cnn(C)c2)n1,-7.71%
6,CC(NC(=O)N1CCC(CO)CC1)c1csc2ccccc12 (stereo not drawn),53%
7,Cc1nnc(N2C[C@H](OCCCn3cccn3)[C@H]3OCCC[C@H]32)s1,-20.4%
8,COCCNC(=O)c1cc(-c2cc[nH]n2)n2ccccc12,47.6%
9,CCCOc1ccccc1CCCNc1ncnc2oc(C)nc12,18%
10,CN(C)c1cnn(Cc2nc3ccccc3n2C)c(=O)c1,-19.4%
11,Cc1ccc(C(=O)N(C)Cc2cc(C)on2)cn1,143%
12,COc1cccc(CN2CCC3(CCN(c4ncc(F)cn4)CC3)C2)c1,14.4%
13,CC(C)c1cc(CN2CCC(N)CC2)no1,11.6%
14,COc1ccccc1N1CCC(CNS(=O)(=O)c2cccc(C#N)c2)C1 (stereo not drawn),50.9%
15,Cc1cccc(-c2ccc(C(=O)NCC(C)(C)C(N)=O)c(=O)[nH]2)c1,57.5%
16,Cc1nc(C)c(CNC(=O)N2CCN(c3ccc(Cl)cn3)CC2)s1,14.6%
17,Cc1cccc(CN2C[C@@H]3CCCO[C@@H]3[C@H](Nc3ccccn3)C2)n1,-13.2%
18,Cc1cnn(CC(C)NCC(=O)NCCc2cccs2)c1 (stereo not drawn),-15.2%
19,CN1CCCC(N2CCN(c3nc4ccccn4c3C#N)CC2)C1 (stereo not drawn),15.1%
20,CCOc1cc(C(=O)n2cccn2)cc(OCC)c1OCC,21.5%
21,CNC(=O)[C@H]1C[C@@H]2CCN(CCc3ccccc3)C[C@@H]2O1,-653%
22,Cc1c(C2=NS(=O)(=O)N(C)C(C(=O)Nc3ccc(Br)cc3)=C2)cnn1C,47%
